# The supplement of paper PMC10849652
# About 7,900 targets were measured; listed, in parts, are those with a hit and a random draw of the rest. About 0.6% of all pairs of compound and target were hits. A number with no mark means an inactive call.
# Key:
# Assay in all cases: log2 fold change, soluble protein after heating vs DMSO (PISA); higher = thermal stabilisation; K562 cells, 10 uM, 30 min; active = over 0.2 and 3.5 SD of the protein, either way, in both replicates (recomputed)
# [1] = compound: CC[C@@H]1C(=O)N(C)c2cnc(Nc3ccc(C(=O)NC4CCN(C)CC4)cc3OC)nc2N1C1CCCC1
# Outline: (§1)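 Thermal stability values are relative to control samples and come from duplicates. They are expressed as log2 fold changes. For measurement, K562 cells (2×10^6 cells/mL) received 10 μM compound for 30 min, and aliquots were heated for 3 min over 48°C-58°C, pooled, and extracted at 4°C in PBS with 0.5% NP-40. Soluble protein, the supernatant after 21,000xg for 90 min, was quantified by TMTpro 16plex LC-MS/MS with equalised channel sums.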
# volasertib = compound: CC[C@@H]1C(=O)N(C)c2cnc(Nc3ccc(C(=O)N[C@H]4CC[C@H](N5CCN(CC6CC6)CC5)CC4)cc3OC)nc2N1C(C)C [volasertib]
# Outline: as §1
# [2] = compound: CC[C@H](C)N1C=C(C2=C(C=C(C=C21)C3=CN=C(C=C3)N4CCNCC4)C(=O)NCC5=C(C=C(NC5=O)C)C)C
# Outline: as §1
# epoxomicin = compound: CC[C@H](C)[C@@H](C(=O)N[C@@H]([C@@H](C)O)C(=O)N[C@@H](CC(C)C)C(=O)[C@]1(CO1)C)NC(=O)[C@H]([C@@H](C)CC)N(C)C(=O)C [epoxomicin]
# Outline: as §1
# [3] = compound: CCn1c(C(=O)N(C2CC2)C2CC2)cc2c3c(ncn3C)c(Nc3cc(C)n(C)n3)nc21
# Outline: as §1
# [4] = compound: CCn1cc(-c2ccnc3[nH]c(-c4cccc(CN(C)C)c4)cc23)c(-c2ccc(NC(=O)N(C)C)cc2)n1
# Outline: as §1
# [5] = compound: CN(C)CC(=O)Nc1ccc2[nH]c(=O)c3ccccc3c2c1
# Outline: as §1
# rosiglitazone = compound: CN(CCOC1=CC=C(C=C1)C[C@H]2C(=O)NC(=O)S2)C3=CC=CC=N3 (racemic) [rosiglitazone]
# Outline: as §1
# [6] = compound: CN1C2=C(C3=C1C(=O)N(N=C3)CC4=CC(=CC=C4)N)SC(=C2)S(=O)C
# Outline: as §1
# [7] = compound: CN1CCC(CNc2ccc3ncc(-c4cccc(OC(F)(F)F)c4)n3n2)CC1
# Outline: as §1
# Chain of UniProt Q9UHD2 (Q9UHD2 whole entry, looked up): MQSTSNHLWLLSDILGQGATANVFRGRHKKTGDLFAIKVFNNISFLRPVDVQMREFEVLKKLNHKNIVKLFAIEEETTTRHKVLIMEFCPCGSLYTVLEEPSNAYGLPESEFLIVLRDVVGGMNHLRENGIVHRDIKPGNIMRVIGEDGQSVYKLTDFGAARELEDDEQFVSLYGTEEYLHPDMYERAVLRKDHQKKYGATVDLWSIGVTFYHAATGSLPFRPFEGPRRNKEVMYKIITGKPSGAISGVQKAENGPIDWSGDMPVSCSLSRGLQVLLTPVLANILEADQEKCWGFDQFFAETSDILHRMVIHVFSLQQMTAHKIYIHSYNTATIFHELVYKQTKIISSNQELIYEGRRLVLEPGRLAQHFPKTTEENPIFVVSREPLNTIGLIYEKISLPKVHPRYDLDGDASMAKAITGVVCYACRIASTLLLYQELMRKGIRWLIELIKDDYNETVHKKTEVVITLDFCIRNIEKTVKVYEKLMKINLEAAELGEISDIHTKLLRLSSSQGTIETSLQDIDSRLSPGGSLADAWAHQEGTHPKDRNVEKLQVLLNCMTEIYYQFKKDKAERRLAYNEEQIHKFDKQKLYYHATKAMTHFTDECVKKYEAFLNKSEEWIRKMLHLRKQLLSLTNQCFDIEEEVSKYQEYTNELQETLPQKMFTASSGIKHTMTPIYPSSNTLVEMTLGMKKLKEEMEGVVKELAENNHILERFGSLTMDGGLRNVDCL
# Chain of UniProt P51687 (P51687 whole entry, looked up): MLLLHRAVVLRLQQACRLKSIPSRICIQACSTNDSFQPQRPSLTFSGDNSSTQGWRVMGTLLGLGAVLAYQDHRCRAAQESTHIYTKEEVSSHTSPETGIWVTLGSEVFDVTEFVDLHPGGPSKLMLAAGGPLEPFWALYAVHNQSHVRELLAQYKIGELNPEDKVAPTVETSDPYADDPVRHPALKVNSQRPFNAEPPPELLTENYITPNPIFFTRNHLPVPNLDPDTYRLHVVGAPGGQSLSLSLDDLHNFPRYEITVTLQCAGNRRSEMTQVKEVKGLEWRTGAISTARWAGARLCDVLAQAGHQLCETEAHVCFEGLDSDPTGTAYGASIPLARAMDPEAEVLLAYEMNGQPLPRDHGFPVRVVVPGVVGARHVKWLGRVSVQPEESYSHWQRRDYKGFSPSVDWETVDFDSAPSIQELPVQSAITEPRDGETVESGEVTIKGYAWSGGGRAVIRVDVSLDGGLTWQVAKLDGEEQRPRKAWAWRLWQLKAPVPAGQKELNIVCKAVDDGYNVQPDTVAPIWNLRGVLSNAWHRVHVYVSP
# Chain of UniProt Q13395 (Q13395 whole entry, looked up): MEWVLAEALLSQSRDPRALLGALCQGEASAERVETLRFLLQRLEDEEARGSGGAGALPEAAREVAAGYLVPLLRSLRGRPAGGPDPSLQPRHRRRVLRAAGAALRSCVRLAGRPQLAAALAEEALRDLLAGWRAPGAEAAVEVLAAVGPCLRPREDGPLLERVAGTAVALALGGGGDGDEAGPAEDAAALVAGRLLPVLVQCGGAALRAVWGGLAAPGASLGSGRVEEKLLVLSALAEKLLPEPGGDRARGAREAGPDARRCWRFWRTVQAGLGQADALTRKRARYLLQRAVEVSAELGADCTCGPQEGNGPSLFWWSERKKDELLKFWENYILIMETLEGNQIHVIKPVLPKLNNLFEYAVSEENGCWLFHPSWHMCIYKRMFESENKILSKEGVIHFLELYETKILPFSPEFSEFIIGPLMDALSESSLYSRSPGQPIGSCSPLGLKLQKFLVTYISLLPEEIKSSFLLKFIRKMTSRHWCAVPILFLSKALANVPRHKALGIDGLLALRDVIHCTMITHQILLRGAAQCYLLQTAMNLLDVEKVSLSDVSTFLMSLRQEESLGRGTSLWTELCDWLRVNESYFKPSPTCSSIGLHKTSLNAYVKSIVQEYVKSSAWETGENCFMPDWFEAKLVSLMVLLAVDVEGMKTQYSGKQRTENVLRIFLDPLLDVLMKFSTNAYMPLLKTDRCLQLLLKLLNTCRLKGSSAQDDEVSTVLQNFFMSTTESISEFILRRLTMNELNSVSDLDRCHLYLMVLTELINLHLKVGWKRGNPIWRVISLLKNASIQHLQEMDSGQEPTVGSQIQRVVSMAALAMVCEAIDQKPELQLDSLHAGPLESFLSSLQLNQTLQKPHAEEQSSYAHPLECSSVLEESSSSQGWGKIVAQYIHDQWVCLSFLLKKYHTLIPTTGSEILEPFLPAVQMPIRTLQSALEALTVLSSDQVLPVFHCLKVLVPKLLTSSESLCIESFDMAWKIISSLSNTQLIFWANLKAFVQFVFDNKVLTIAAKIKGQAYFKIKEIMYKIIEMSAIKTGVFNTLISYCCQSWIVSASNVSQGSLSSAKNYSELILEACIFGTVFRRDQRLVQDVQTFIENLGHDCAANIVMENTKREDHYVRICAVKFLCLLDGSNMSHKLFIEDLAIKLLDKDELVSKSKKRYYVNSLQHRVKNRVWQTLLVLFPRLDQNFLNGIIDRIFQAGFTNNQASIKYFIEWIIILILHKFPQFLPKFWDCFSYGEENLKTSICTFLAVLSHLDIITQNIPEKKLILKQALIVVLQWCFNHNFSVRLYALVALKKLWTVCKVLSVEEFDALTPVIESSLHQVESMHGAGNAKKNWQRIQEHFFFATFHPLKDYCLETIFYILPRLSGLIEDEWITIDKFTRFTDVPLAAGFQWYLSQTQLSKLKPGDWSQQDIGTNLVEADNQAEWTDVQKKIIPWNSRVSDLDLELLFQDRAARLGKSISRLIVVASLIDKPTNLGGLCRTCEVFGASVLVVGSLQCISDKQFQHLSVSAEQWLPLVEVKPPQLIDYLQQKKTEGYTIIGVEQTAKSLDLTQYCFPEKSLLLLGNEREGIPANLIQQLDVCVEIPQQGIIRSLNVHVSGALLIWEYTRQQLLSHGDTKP
# Chain of UniProt P12931 (P12931 whole entry, looked up): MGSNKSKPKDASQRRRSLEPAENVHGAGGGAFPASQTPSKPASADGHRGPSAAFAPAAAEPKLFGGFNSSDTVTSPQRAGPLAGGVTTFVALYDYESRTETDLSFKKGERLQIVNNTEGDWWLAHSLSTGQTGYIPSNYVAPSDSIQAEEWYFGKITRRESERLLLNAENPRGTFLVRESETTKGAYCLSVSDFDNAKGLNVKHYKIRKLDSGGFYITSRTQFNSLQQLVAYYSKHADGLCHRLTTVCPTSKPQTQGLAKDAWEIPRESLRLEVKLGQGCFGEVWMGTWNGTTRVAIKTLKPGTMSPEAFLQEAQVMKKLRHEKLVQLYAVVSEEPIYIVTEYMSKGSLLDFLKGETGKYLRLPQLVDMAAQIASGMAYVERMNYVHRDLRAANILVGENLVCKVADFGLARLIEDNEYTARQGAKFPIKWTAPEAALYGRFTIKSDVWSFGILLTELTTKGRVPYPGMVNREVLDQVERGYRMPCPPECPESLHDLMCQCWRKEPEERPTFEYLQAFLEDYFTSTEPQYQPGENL
# Chain of UniProt Q99805 (Q99805 whole entry, looked up): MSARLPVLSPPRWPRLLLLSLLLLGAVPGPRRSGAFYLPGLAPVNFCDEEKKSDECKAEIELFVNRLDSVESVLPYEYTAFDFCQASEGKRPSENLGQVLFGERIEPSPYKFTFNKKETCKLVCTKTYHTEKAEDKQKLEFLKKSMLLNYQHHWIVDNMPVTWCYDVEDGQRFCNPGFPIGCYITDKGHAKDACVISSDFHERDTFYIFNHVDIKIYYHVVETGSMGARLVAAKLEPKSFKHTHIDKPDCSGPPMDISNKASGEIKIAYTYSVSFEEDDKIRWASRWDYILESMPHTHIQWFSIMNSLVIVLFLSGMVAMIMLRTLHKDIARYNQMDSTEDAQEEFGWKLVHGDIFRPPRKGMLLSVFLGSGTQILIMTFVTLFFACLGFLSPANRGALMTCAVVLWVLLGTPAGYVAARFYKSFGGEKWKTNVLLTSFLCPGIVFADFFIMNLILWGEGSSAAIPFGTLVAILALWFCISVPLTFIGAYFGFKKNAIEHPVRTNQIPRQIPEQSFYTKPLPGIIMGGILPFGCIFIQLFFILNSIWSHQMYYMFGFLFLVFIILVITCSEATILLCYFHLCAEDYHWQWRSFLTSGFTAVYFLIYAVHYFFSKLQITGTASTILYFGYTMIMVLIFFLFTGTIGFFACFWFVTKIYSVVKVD
# Chain of UniProt Q969G3 (Q969G3 whole entry, looked up): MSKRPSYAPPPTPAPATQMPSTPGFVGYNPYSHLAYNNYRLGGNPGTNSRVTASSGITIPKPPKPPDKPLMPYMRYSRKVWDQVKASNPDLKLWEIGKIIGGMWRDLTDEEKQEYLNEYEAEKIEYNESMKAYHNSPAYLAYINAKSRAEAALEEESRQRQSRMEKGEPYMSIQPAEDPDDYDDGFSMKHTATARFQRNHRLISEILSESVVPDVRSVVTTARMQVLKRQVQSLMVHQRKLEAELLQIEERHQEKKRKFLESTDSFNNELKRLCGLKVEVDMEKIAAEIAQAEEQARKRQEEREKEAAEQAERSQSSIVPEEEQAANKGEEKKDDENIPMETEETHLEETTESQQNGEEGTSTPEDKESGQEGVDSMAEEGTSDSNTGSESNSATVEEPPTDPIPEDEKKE
# Chain of UniProt Q16385 (Q16385 whole entry, looked up): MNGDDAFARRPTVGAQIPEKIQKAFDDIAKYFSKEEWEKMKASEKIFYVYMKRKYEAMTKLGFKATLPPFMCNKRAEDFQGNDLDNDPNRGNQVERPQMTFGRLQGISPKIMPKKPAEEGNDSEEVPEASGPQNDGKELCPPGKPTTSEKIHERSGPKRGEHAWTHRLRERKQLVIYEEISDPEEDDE
# Chain of UniProt O15400 (O15400 whole entry, looked up): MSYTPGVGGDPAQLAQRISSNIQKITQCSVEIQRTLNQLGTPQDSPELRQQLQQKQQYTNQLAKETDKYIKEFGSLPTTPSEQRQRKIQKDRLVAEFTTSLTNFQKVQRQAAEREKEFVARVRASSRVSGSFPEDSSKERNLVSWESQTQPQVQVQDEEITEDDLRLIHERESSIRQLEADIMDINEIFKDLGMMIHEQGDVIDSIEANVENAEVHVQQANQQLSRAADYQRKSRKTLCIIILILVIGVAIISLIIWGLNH
Target,log2 fold change [1],log2 fold change (volasertib),log2 fold change [2],log2 fold change (epoxomicin),log2 fold change [3],log2 fold change [4],log2 fold change [5],log2 fold change (rosiglitazone),log2 fold change [6],log2 fold change [7]
TAF9 (UniProt Q16594),-0.028,0.095,-0.029,0.12,0.025,0.034,-0.021,-0.001,0.061,0.077
SUGP1 (UniProt Q8IWZ8),-0.155,-0.341 (active),0.056,0.062,-0.102,-0.007,0.021,0.042,-0.028,-0.081
SNUPN (UniProt O95149),-0.133,-0.296 (active),0.014,-0.013,0.019,-0.076,0.003,-0.001,-0.01,-0.004
SNX1 (UniProt Q13596),-0.135,-0.113,0.096,0.037,-0.096,-0.107,0.003,0.079,-0.029,-0.605 (active)
STX7 (UniProt O15400),-0.021,0.057,-0.03,-0.008,0.032,0.094,-0.006,-0.004,0.005,-0.116
SUOX (UniProt P51687),0.003,-0.04,-0.02,0.013,0.026,0,0.005,0.012,-0.07,-0.31 (active)
SURF2 (UniProt Q15527),-0.002,-0.046,0.014,0.04,-0.008,-0.078,0.037,0,-0.043,0.024
TM9SF2 (UniProt Q99805),-0.57 (active),-0.621 (active),-0.008,-0.034,0.033,-0.017,0.018,-0.052,-0.01,-0.182
SLC25A36 (UniProt Q96CQ1),-0.133,0.059,0.045,0.026,-0.002,-0.135,-0.217,-0.073,0.02,0.046
TGFBI (UniProt Q15582),-0.089,-0.211,-0.044,-0.33,-0.026,0.068,-0.128,0.118,0.171,-0.142
TBC1D9B (UniProt Q66K14),-0.58 (active),-0.348 (active),0.053,-0.073,-0.089,-0.141,0.021,-0.102,0.018,-0.328 (active)
STAM2 (UniProt O75886),-0.039,-0.297 (active),0.063,0.039,-0.007,-0.056,0,0.022,-0.033,-0.128
SMARCE1 (UniProt Q969G3),-0.006,-0.125,0.087,-0.033,-0.071,0.053,-0.036,-0.222,0.058,-0.045
TARBP1 (UniProt Q13395),-0.022,-0.337 (active),-0.107,0.121,0.018,0.077,-0.012,0.013,0.001,-0.027
SSX2 (UniProt Q16385),-0.046,-0.102,0.071,0.131,0.007,-0.036,0.007,0.045,-0.06,0.021
TBK1 (UniProt Q9UHD2),-0.093,-0.232,0.055,0.019,0.002,0.023,-0.033,0.076,0.172,-0.152
SUPT16H (UniProt Q9Y5B9),-0.426,-0.363,0.095,0.085,-0.108,-0.089,0.285,0.073,-0.02,-0.198
SRC isoform 2 (UniProt P12931),0.079,-0.03,0.108,-0.16,-0.101,-0.066,-0.032,0.029,-0.002,-0.149
SULT1A1 (UniProt P50225),-0.159,-0.445 (active),0.091,0.026,-0.056,-0.106,0.105,0.025,0.072,-0.208
SLC4A2 (UniProt P04920),0.039,-0.071,-0.044,0.029,-0.021,-0.028,0.022,0.066,0.035,-0.018
TAOK1 (UniProt Q7L7X3),0.03,-0.019,0.029,-0.02,-0.008,-0.024,0,0.032,0.017,-0.262 (active)
SP1 (UniProt P08047),0.047,0.102,0,-0.032,0.007,-0.003,-0.042,-0.005,0.006,-0.063
SLC30A10 (UniProt Q6XR72),0,-0.052,-0.052,0.045,0.023,-0.244,-0.028,0.039,-0.087,0.044
SPINDOC (UniProt Q9BUA3),-0.131,-0.178,-0.243,0.071,-0.094,0.105,0.074,-0.041,-0.222,-0.02
SRP68 (UniProt Q9UHB9),-0.077,-0.487 (active),0.079,0.094,-0.093,-0.024,0.019,0.048,0.133,-0.18
SURF1 (UniProt Q15526),-0.085,-0.274 (active),-0.055,0.012,-0.013,-0.059,0.013,0.035,-0.016,-0.311 (active)
SNX9 (UniProt Q9Y5X1),-0.125,-0.309 (active),0.04,-0.02,-0.018,-0.021,-0.006,0.025,0.009,-0.137
STXBP5 (UniProt Q5T5C0),-0.085,-0.344 (active),0.021,0.151,-0.019,0.046,0.033,0.007,0.015,-0.006
TATDN2 (UniProt Q93075),0.071,-0.008,0.104,-0.096,0.044,-0.071,-0.098,0.082,0.046,-0.076
STAT5B (UniProt P51692),-0.221,-0.333,0.36,0.004,-0.037,0.052,0.105,-0.003,-0.063,-0.045
